Shown are actives, neighbours in structure and some others; about 7.3% of the full set was active somewhere.
Rab9 promoter act = qHTS Assay for Rab9 Promoter Activators; Huh7 Rab9 promoter-luciferase reporter, luminescence, 24 h; Potency, µM (highest dose often 9.22 µM), inactives show at the top dose activation, negative = inhibition, usual class: activators; hit rate 2.8% among 320,000; also: % of control where 0% means no effect; nearly all actives have a fitted effect of over 60% in size
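Huh7 cells stably carrying a Rab9 promoter-luciferase reporter, 1500 cells per well in OP-MEM I with 10% FBS, treated with compound 24 hours at 37C. Luciferase activity read by luminescence after 10 minutes with Amplite reagent.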
FLuc modulator = qHTS profiling assay for firefly luciferase inhibitor/activator using purifed enzyme and Km concentrations of substrates (counterscreen for miR-21 project). Luciferin 4-monooxygenase (Photinus pyralis), P08659. purified FLuc, Km substrates, luminescence inhibition. Potency, µM (highest dose often 57.5 µM), inactives show at the highest dose activity change, negative = inhibition, actives largely listed as inhibitors. hit rate 6.9% among 360,000;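 also: plate controls were vehicle for no effect and reference inhibitor for full effect; nearly all actives have a fitted effect of over 55% in size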
Target sequence (P08659 whole entry, looked up): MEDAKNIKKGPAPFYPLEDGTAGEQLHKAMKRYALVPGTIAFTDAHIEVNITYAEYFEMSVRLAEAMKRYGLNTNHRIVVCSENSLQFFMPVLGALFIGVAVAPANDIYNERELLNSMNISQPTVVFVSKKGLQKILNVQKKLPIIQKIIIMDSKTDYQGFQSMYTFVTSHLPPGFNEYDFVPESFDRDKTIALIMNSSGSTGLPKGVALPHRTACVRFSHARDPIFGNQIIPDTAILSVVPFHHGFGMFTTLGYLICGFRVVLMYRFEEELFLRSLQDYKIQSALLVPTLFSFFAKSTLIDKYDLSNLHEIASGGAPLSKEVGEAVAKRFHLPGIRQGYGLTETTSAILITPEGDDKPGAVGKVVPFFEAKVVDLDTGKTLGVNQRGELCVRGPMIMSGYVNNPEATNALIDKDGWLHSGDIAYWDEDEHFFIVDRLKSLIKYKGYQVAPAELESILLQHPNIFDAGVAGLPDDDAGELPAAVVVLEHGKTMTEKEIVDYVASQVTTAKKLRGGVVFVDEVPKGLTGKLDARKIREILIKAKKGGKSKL
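Biochemical qHTS of compounds, final roughly 60 µM downward over six points, against 10 nM purified firefly luciferase using Km concentrations of substrates (10 uM D-luciferin, 10 uM ATP) in Tris acetate pH 7.5 buffer; luminescence output.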
KinaseGlo FLuc = Counterscreen for Luciferase (Kinase-Glo TM) Inhibition; Luciferin 4-monooxygenase (Photuris pensylvanica), Q27757; Kinase-Glo luciferase, ATP luminescence, 8 min; Potency, µM (highest dose often 38.3 µM), without a hit: at the top dose activity change, negative = inhibition, hits mostly inhibitors; hit rate 0.28% among 200,000; AID 1379, 2008; also: % is scaled to controls: 0 for no effect and ±100 for the full control effect; nearly all actives have a fitted effect of over 60% in size
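Compounds were added to a substrate mix at pH 7.2 (50 mM imidazole, 10 uM ATP, within the enzyme's linear range), followed by Kinase-Glo detection reagent; luminescence was measured after 8 minutes at ambient temperature.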
SMN2 splice up = qHTS Assay for Enhancers of SMN2 Splice Variant Expression. HEK293 SMN2-luciferase splicing reporter, luminescence, 30-36 h. Potency, µM (doses to about 46.1 µM), for the others: top-dose activity change, positive = activation, usual class: activators. hit rate 2.8% among 210,000; also: % of control where 0% means no effect; nearly all actives have a fitted effect of over 55% in size
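HEK293 cells carry an SMN2 […]–luciferase reporter in which exon 7 inclusion puts luciferase in frame. Cells were plated 10-12 h before compound addition, then incubated 30-36 h at 37C. ONE-Glo luminescence was read; sodium butyrate at 4.5 mM final served as control.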
NPC1 promoter act = qHTS Assay for NPC1 Promoter Activators; Potency, µM (highest dose often 9.22 µM), inactives show top-dose activation, hits mostly activators; hit rate 2.4% among 320,000; Huh7 NPC1 promoter luciferase reporter, 24 h; also: % of control where 0% means no effect; nearly all actives have a fitted effect of over 60% in size
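Cells: Huh7 expressing luciferase under the NPC1 promoter, 1500/well. Seeded 2 h, compound added, incubated 24 h at 37 °C. Luciferase reagent, 10 min ambient, then luminescence.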
* = called active by the depositor; u = inconclusive; x = not tested or not shown. Calls follow the shape of the dose curve; as a rule, active = well fitted curve in the direction sought with a large enough effect; inconclusive = small, poorly fitted or top-dose-only effect, or another doubt; inactive = no such curve, though single readings can be large; an effect the other way counts as inactive or inconclusive. Potency is read from the fitted curve at half-maximal effect.

SMILES	Rab9 promoter act	FLuc modulator	KinaseGlo FLuc	SMN2 splice up	NPC1 promoter act
COc1ccc2nc(Nc3nc4cc5c(cc4s3)OCO5)sc2c1	-1%	-16%	4%	u	16%
COc1ccc(C2CC(c3ccccc3)=NN2c2ccc(S(N)(=O)=O)cc2)cc1OC (stereo unspecified)	-3%	-1%	2%	-1%	-5%
O=C(Nc1ccccc1)Nc1nc(-c2ccccc2)cs1	23%	u	x	x	22%
O=C(NN=C1CCCC1)c1cc(-c2ccc(F)cc2)nc2ccccc12	-8%	-20%	-3%	1%	0%
Cc1ccc(NC(=O)CC(=O)Nc2ccc(C)c(C)c2)cc1C	1%	2%	x	x	1%
Cc1cc(C)n(C(C)CC(=O)NCc2ccccc2C)n1 (stereo unspecified)	x	0%	x	x	x
O=C(N/N=C/c1cccs1)c1ccc2nc[nH]c2c1	25%	u	-3%	0%	23%
Cc1ccccc1/C=C\c1nc2ccccc2c(=O)[nH]1	0.56µM*	1.9µM*	-7%	10µM*	u
CCOc1ccccc1NC(=O)n1ncc2cc(Cl)ccc21	x	-7%	x	x	x
CC1=C(C(=O)Nc2ccccc2C)C(c2sccc2C)n2ncnc2N1 (stereo unspecified)	x	0%	x	x	x
CC(C)(C)C1CCc2sc(-c3nnc(CCl)o3)cc2C1 (stereo unspecified)	-1%	24µM*	0%	-24%	-2%
Cc1ccc(NC2Sc3ccccc3NC2=O)cc1 (stereo unspecified)	1.4µM*	2.1µM*	1%	11µM*	4µM*
CCCCCOc1ccc(Cl)cc1CN1CCOCC1	u	15µM*	0%	-4%	21%
COc1ccccc1OCCNC(=O)c1ccc2c(c1)CCC2	u	15µM*	x	x	u
CCCCc1nc2cc(C(=O)N3CCCC(COC)C3)ccc2o1 (stereo unspecified)	4µM*	17µM*	x	x	4µM*
Oc1ccc(/C=N/Nc2cc(N3CCCC3)nc(N3CCCC3)n2)cc1	1%	-9%	0%	-34%	-1%
O=C(NC(=O)c1ccccc1)Nc1ccc(Cl)cn1	1µM*	2.1µM*	x	x	0.63µM*
O=c1oc2ccccc2cc1-c1ccc(O)cc1O	-2%	u	-3%	2%	-1%
Cc1ccc2nc(COc3ccccc3NC(=O)C(C)(C)C)cc(=O)n2c1	x	0%	x	x	x
COc1cccc(C=Nc2ccc(N3CCOCC3)cc2)c1O	15%	12µM*	x	x	4%
CC(C)CN1C(=O)c2ccc(C(=O)Nc3ccncc3)cc2C1=O	-5%	-9%	-4%	-12%	-12%
CCOC(=O)C1CCN(S(=O)(=O)c2ccc(-c3cc(C(F)(F)F)n(C)n3)s2)CC1	2%	0%	x	x	3%
COc1ccc(-c2noc(CSc3ccccc3)n2)cc1OC	4µM*	13µM*	x	x	u
O=C(CSc1ccccc1)N1CCc2ccccc21	3.5µM*	6.7µM*	-8%	18µM*	3.5µM*
O=c1oc2ccccc2c(O)c1C=NCc1ccccn1	-3%	u	-8%	4%	-10%
SMILES	Rab9 promoter act	FLuc modulator	KinaseGlo FLuc	SMN2 splice up	NPC1 promoter act
CC1CCc2c(C(=O)NCc3ccco3)csc2C1 (stereo unspecified)	20%	-32%	x	x	17%
C/C(=N\NC(=O)c1cc2ccccc2cc1O)c1cccs1	0.63µM*	3.8µM*	x	x	0.56µM*
CCC(=O)N1N=C(c2ccc(C)o2)CC1c1ccc(N(C)C)cc1 (stereo unspecified)	20%	u	1%	27%	13%
CN(CC(=O)NCc1ccccc1Cl)S(=O)(=O)c1ccc2c(c1)c(=O)n(C)c(=O)n2C	x	-1%	x	-24%	x
O=[N+]([O-])c1ccc(-c2ccc(/C=N/O)o2)cc1	23%	u	x	x	29%
CC(C)(C)n1ncc2c(=O)n(CC(=O)NCc3ccccc3Cl)cnc21	0.4µM*	3µM*	-6%	11µM*	0.4µM*
Cc1c(NC(=O)c2ccc(NC(=O)C3CC3)cc2)cccc1C(=O)O	7%	15µM*	x	x	0%
Cc1nn(C)c(C)c1S(=O)(=O)N(CC(=O)NCCc1ccccc1)c1ccc(C(C)C)cc1	x	0%	x	-9%	x
CN(C(=O)COC(=O)c1ccc(Cl)s1)C1(C#N)CCCCC1	1%	19µM*	x	x	-7%
Cc1nc(-c2cccc(NC(=O)c3cccs3)c2)cs1	-4%	24µM*	1%	12%	8%
CC1CCc2nc(NC(=O)C3CC3)sc2C1 (stereo unspecified)	u	24µM*	-6%	u	u
COc1ccc(CNc2ncnc3c2cnn3-c2ccc(Cl)cc2)cc1	x	-5%	x	x	x
CC/C=C\C/C=C\C/C=C\C/C=C\C/C=C\C/C=C\CCC(N)=O	x	x	-1%	2%	x
COc1ccc2c(Sc3ccc(C)cc3)c(C(=O)NCc3ccc(F)cc3)[nH]c2c1	x	10%	x	x	x
CCn1ccc(C(=O)Nc2ccccc2Cl)n1	1.6µM*	11µM*	-12%	x	2µM*
C/C(CC(=O)Nc1cc(Cl)ccc1Cl)=N\NC(=O)COc1cccc(C)c1	4%	0%	x	x	2%
CCOC(=O)c1cc2nc(-c3ccccc3)cc(C)n2n1	2%	5%	x	x	-2%
COc1ccc(C(=O)Nc2cccc(-c3nc4cccnc4s3)c2C)c(OC)c1	x	-17%	x	x	x
O/N=C\c1ccc(-c2ccccc2)o1	24%	13µM*	1%	13µM*	22%
Cc1nc(-c2ccc(Cl)cc2)sc1CCNC(=O)C(=O)Nc1ccccc1C#N	x	-2%	x	x	x
Cc1c(C(=O)Oc2cc(N)n(S(C)(=O)=O)n2)cccc1[N+](=O)[O-]	3%	21µM*	0%	0%	1%
COc1ccc(N2CCN(C(=O)CS(=O)(=O)c3cccc4nsnc34)CC2)cc1	x	-5%	x	x	x
CCCNc1ccc(S(=O)(=O)N(CC)CC)cn1	0%	-6%	-5%	5.6µM*	0%
Nc1nc(Nc2cccc(F)c2)nc2ccccc12	2.2µM*	5.4µM*	-16%	u	1.3µM*
Cc1cnc(NC(=O)C2COc3ccccc3O2)s1 (stereo unspecified)	0.32µM*	0.67µM*	-20%	10µM*	0.1µM*
O=C(Nc1cc(-c2nc3ccccc3o2)ccc1Cl)c1ccc(Br)o1	x	4%	x	6%	x
Cc1c(CNC2CCCCCC2)c(C(=O)O)c(C)n1Cc1ccc(F)cc1Cl	x	-1%	x	-5%	x
CCC(=O)NC(=S)Nc1cccc(NC(=O)c2ccc(Cl)cc2Cl)c1	-8%	12µM*	1%	-7%	-14%
CCc1ccc2oc(-c3cccc(N)c3)nc2c1	1.6µM*	0.24µM*	-23%	6.3µM*	0.56µM*
